Measured potencies and affinities stand elsewhere. Calls of active or inactive are those of the source. How the calls were made is not given here.
assay: VEEV TC-83 cytopathic effect inhibition, confirmation, cell-based, TC-83 strain, set 7 (AID 651734); details: VEEV TC-83 infected cells; series mostly up to 50 µM; inhibition: at the top concentration

SMILES | inhibition
CCN1CCN(Cc2nc3ccc(-c4ccccn4)cc3c(=O)n2-c2ccccc2)CC1 | 11.6% (inactive)
COc1ccc(Nc2nc(=O)c3cccnc3s2)cc1 | -0.67% (inactive)
COc1ccc(CNc2nc(=O)c3cccnc3s2)cc1 | -4.9% (inactive)
CCN1CCN(C2c3ncccc3C(=O)N2c2ccccc2)CC1 (centres undefined) | 1.8% (inactive)

Source: PubChem BioAssay AID651734 (Southern Research Specialized Biocontainment Screening …, 2012)
